Measured values taken from PubChem BioAssay (NCATS).
Values joined by “and” are separate entries in the source; they are usually repeats but may differ in a detail not shown here. Identical values can stand only once. Inconclusive results are not listed. Entries that show only a call come without a potency. Unmarked numbers belong to inactive results. Active and inactive are the calls of the source. Unless noted, calls follow the shape of the dose curve; as a rule, active = well fitted curve in the direction sought with a large enough effect; inconclusive = small, poorly fitted or top-dose-only effect, or another doubt; inactive = no such curve, though single readings can be large; an effect the other way counts as inactive or inconclusive.

Columns and labels:
[1] = qHTS for Inhibitors of Ubiquitin-specific Protease USP2a Using CHOP2 as the Reporter: K633 Counterscreen (AID 652168); also: series mostly up to about 57 µM
Procedure, shortened: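 Cell-free interference counterscreen without USP2a: compounds pinned into enzyme-free buffer (20 mM Tris pH 8, 2 mM beta-mercaptoethanol, 0.05% Chaps), then DiUb K48-4IQF substrate added (100 nM stock); fluorescence read kinetically, Ex 525/Em 598.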

[2] = qHTS for Inhibitors of Ubiquitin-specific Protease USP2a Using CHOP2 as the Reporter: Cytotox Assay (AID 652170); also: nearly all actives have a fitted effect of over 70% in size; also: potency is read from the fitted curve at half-maximal effect
Procedure, shortened: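 HCT116 human colon cancer cells, 600 per well in DMEM with 10% FBS, exposed to compounds for 72 hr at 37 deg C. ATP measured by CellTiter-Glo luminescence, normalized to DMSO cells and no-cell background.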

[3] = target: Ubiquitin carboxyl-terminal hydrolase 2 (Homo sapiens) (UniProt O75604); assay: qHTS for Inhibitors of Ubiquitin-specific Protease USP2a Using CHOP2 as the Reporter: K484 Substrate (AID 652173);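 also: cleavage of internally quenched K48 di-ubiquitin substrate measured as rising fluorescence over time; nearly all actives have a fitted effect of over 70% in size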; also: potency is read from the fitted curve at half-maximal effect
Procedure, shortened: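 USP2 (dispensed at 5 nM) was pinned with compounds, then DiUb K48 internally quenched fluorescent substrate (dispensed at 100 nM) was added. The buffer was 20 mM Tris pH 8, 2 mM beta-mercaptoethanol and 0.05% CHAPS. Cleavage was read kinetically as rising fluorescence, Ex 525/Em 598.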

[4] = target: Tumor susceptibility gene 101 protein (Homo sapiens) (UniProt Q99816); assay: qHTS Assay for Iinhibitors of HIV-1 Budding by Blocking the Interaction of PTAP/TSG101: Hit Validation (AID 651600); also: nearly all actives have a fitted effect of over 70% in size
Procedure, shortened: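 Measuring PTAP–Tsg101 interaction by FP: protein at 10 uM and fluorescent peptide at 50 nM (final), buffer 10 mM HEPES pH 7.5 with 0.15 M NaCl, 3 mM EDTA, 0.1 mM TCEP, 0.01% Tween 20; 20 min incubation, r.t.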

[5] = qHTS assay for environmental chemicals that activate the Aryl hydrocarbon Receptor (AhR) signaling pathway (AID 651777); conditions: 1A2-DRE human hepatoma cells, luciferase, 24 h; activation: active compounds read high; also: nearly all actives have a fitted effect of over 15% in size
Procedure, shortened: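 AhR activation is scored as a rise in luciferase from a stable DRE–CYP1A2 promoter construct in human hepatoma cells. Treatment lasts 24 hr at 37 C; detection uses One-Glo after 30 min at room temperature.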

[6] = qHTS assay for small molecule agonists of the antioxidant response element (ARE) signaling pathway measured by Nrf2-dependant transcriptional activity (AID 720636; active = well fitted curve in the direction sought with a large enough effect in the repeat runs; an effect the other way counts as inactive or inconclusive;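 also: HepG2 cells with an ARE-driven luciferase reporter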)
Procedure, shortened: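 First, ARE-luc HepG2 cells attached for 6 hr at 37 C in 1% dialyzed FBS medium. Next, compound or DMSO was added and incubated 16 hr. Finally, ONE-Glo reagent was added and luminescence measured after 30 min.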

[7] = qHTS assay for cell viability of the p53RE-bla HCT-116 cell line (AID 743292); also: potency is read from the fitted curve at half-maximal effect; nearly all actives have a fitted effect of over 55% in size
Procedure, shortened: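 Quantitative high-throughput format: compounds in DMSO were pinned onto p53RE-bla HCT-116 cells (4,000/well) and incubated 16 h at 37 C. Total intracellular ATP, read by CellTiter-Glo luminescence, reflects viable cell number.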

Chain of Ubiquitin carboxyl-terminal hydrolase 2 (Homo sapiens) (O75604 whole entry, looked up): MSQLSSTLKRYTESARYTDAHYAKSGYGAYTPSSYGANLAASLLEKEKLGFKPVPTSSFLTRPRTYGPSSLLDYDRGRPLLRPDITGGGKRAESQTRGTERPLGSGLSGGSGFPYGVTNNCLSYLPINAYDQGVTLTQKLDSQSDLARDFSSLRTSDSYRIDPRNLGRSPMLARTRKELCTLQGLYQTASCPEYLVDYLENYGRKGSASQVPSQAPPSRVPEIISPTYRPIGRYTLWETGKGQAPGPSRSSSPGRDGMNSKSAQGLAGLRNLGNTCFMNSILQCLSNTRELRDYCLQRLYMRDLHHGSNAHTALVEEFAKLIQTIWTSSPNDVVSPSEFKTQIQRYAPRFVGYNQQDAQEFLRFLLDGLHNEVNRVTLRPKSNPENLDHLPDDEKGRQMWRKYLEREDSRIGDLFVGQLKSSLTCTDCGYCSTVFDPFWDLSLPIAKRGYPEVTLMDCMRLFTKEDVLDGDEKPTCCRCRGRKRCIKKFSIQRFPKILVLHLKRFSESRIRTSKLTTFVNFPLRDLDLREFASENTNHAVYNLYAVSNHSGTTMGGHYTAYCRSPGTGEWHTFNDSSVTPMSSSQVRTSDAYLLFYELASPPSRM
Chain of Tumor susceptibility gene 101 protein (Homo sapiens) (Q99816 whole entry, looked up): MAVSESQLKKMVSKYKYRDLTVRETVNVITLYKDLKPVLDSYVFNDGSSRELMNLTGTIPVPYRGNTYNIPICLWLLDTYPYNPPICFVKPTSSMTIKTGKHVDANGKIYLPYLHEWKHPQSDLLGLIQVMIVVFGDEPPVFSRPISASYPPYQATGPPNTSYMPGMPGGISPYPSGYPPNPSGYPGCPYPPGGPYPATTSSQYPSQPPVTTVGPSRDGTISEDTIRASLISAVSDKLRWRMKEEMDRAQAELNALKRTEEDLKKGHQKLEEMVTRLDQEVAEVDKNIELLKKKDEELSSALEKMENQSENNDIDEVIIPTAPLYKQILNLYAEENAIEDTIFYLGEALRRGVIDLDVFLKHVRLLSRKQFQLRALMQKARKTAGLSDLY

SMILES: O=C(O)C1CCC(C(=O)Nc2ccc([S+](=O)([O-])Nc3nccs3)cc2)CC1 (stereo not given)
- outcome [1]: inactive
- Potency [2]: inactive
- Potency [3]: inactive

SMILES: Cc1ccc(S(=O)(=O)Nc2cnccc2C(=O)NCCc2ccccc2)cc1
- outcome [1]: inactive
- Potency [2]: inactive

SMILES: CC(=O)Nc1ccc(NC(=O)c2cc(-c3ccc(C)c(C)c3)nc3ccccc23)cc1
- outcome [1]: inactive

SMILES: Cc1ccc(-c2csc(NC(=O)c3ccncc3NS(=O)(=O)c3ccc(C)cc3)n2)cc1
- outcome [1]: inactive
- Potency [2]: 14.8 µM (active)
- Potency [3]: 1.22 µM (active)

SMILES: Cc1cc2c(cc1C)NC(c1c(C)n(C)n(-c3ccccc3)c1=O)C1=C(CC(C)(C)CC1=O)N2 (stereo not given)
- Potency [4]: inactive

SMILES: CC[C@H]1O[C@]2(CC[C@@H]1C)C[C@@H]1C[C@@H](C/C=C(\C)C[C@@H](C)/C=C/C=C3CO[C@@H]4[C@H](O)C(C)=C[C@@H](C(=O)O1)[C@]34O)O2
- activation [5]: -11.9%
- Potency [6]: inactive
- Potency [7]: 31.6 µM (active)

SMILES: O=C(Nc1nc(-c2ccccc2)cs1)c1ccncc1NS(=O)(=O)c1ccccc1
- outcome [1]: inactive

SMILES: CCCc1ccc(-c2csc(NC(=O)c3ccncc3NS(=O)(=O)c3ccc(C)cc3)n2)cc1
- outcome [1]: inactive
- Potency [2]: 20.9 µM (active)
- Potency [3]: 1.53 µM (active)

SMILES: Cc1ccc(S(=O)(=O)Nc2cnccc2C(=O)Nc2nc(-c3cccc(F)c3)cs2)cc1
- outcome [1]: inactive
- Potency [2]: 20.9 µM (active)
- Potency [3]: 1.37 µM (active)

SMILES: Cc1ccc(S(=O)(=O)Nc2cnccc2C(=O)Nc2nc(-c3ccc(Cl)cc3)cs2)cc1
- outcome [1]: inactive
- Potency [2]: 23.5 µM (active)
- Potency [3]: 2.17 µM (active)

SMILES: O=C(Nc1nc(-c2ccccc2)cs1)c1ccncc1NS(=O)(=O)c1ccc(C(F)(F)F)cc1
- outcome [1]: inactive
- Potency [2]: inactive
- Potency [3]: 3.06 µM (active)

SMILES: Cc1cccc(S(=O)(=O)Nc2cnccc2C(=O)Nc2nc(-c3ccccc3)cs2)c1
- outcome [1]: inactive
- Potency [3]: 2.73 µM (active)

SMILES: COCOC1CCC(C(=O)Nc2ccc([S+](=O)([O-])Nc3nccs3)cc2)CC1 (stereo not given)
- outcome [1]: inactive
- Potency [2]: inactive
- Potency [3]: inactive

SMILES: Cc1ccc(S(=O)(=O)Nc2ccccc2C(=O)Nc2cnc(-c3ccccc3)cn2)cc1
- Potency [2]: 16.6 µM (active)
- Potency [3]: 3.43 µM (active)

SMILES: Cc1ccc(S(=O)(=O)Nc2cc(Cl)c(Cl)cc2C(=O)Nc2nc(-c3ccccc3)cs2)cc1
- outcome [1]: inactive
- Potency [2]: 5.26 µM (active)
- Potency [3]: 1.37 µM (active)

SMILES: Cc1ccc(-c2cc(C(=O)Nc3ccc(S(=O)(=O)O)cc3)c3ccccc3n2)cc1C
- outcome [1]: inactive
- Potency [2]: inactive
- Potency [3]: 13.7 µM (active)

SMILES: Cc1ccc(-c2cc(C(=O)Nc3ccc(Cl)cc3)c3ccccc3n2)cc1C
- Potency [2]: inactive

SMILES: Cc1ccc(S(=O)(=O)Nc2cnccc2C(=O)Nc2nc(-c3ccccc3)cs2)cc1
- outcome [1]: inactive
- Potency [2]: 18.7 µM (active)
- Potency [3]: 2.17 µM (active) and 1.72 µM (active)

SMILES: Cc1ccc(-c2cc(C(=O)Nc3ccc([N+](=O)[O-])cc3)c3ccccc3n2)cc1C
- outcome [1]: inactive
- Potency [3]: 13.7 µM (active)

SMILES: Cc1ccc(NC(=O)c2cc(-c3ccc(C)c(C)c3)nc3ccccc23)cc1
- Potency [2]: inactive

SMILES: O=C(Nc1nc(-c2ccccc2)cs1)c1ccncc1NS(=O)(=O)c1ccccc1F
- outcome [1]: inactive
- Potency [2]: inactive
- Potency [3]: 2.43 µM (active)

SMILES: COc1cccc(-c2csc(NC(=O)c3ccncc3NS(=O)(=O)c3ccc(C)cc3)n2)c1
- outcome [1]: inactive
- Potency [3]: 1.72 µM (active)

SMILES: Cc1ccc(S(=O)(=O)Nc2cnccc2C(=O)Nc2nc(-c3nc4ccccc4s3)cs2)cc1
- outcome [1]: inactive
- Potency [2]: inactive
- Potency [3]: 1.72 µM (active)

SMILES: Cc1ccc(-c2cc(C(=O)NC3CCCCC3)c3ccccc3n2)cc1C
- Potency [2]: inactive

SMILES: Cc1ccc(S(=O)(=O)Nc2cnccc2C(=O)Nc2nc(-c3cccnc3)cs2)cc1
- outcome [1]: inactive
- Potency [2]: inactive
- Potency [3]: 13.7 µM (active)

SMILES: Cc1ccc(S(=O)(=O)Nc2cnccc2C(=O)Nc2nc(-c3ccco3)cs2)cc1
- outcome [1]: inactive
- Potency [3]: 4.32 µM (active)

SMILES: Nc1ccc(S(=O)(=O)Nc2cnccc2C(=O)Nc2nc(-c3ccccc3)cs2)cc1
- outcome [1]: inactive
- Potency [2]: inactive
- Potency [3]: 17.2 µM (active)

SMILES: Cc1ccc(S(=O)(=O)Nc2cnccc2C(=O)Nc2nc(C(=O)O)cs2)cc1
- Potency [2]: inactive

SMILES: CC(=O)Nc1ncc(S(=O)(=O)Nc2cnccc2C(=O)Nc2nc(-c3ccccc3)cs2)s1
- Potency [2]: inactive
- Potency [3]: 10.9 µM (active)

SMILES: Cc1ccc(S(=O)(=O)Nc2ncccc2C(=O)Nc2nc(-c3ccccc3)cs2)cc1
- outcome [1]: inactive
- Potency [3]: 3.43 µM (active)

SMILES: Cc1ccc(S(=O)(=O)Nc2cnccc2C(=O)Nc2nc(-c3ccc(C)c(C)c3)cs2)cc1
- outcome [1]: inactive
- Potency [3]: 2.73 µM (active)
